# According to PubChem BioAssay (EPA / NIEHS):
# “And” between values parts separate entries of the source, which are not always exact repeats. Identical values can stand only once. Some structures have more than one record in an assay (separate samples or runs), and their calls can disagree. The source made the active and inactive calls. Rule for the calls: active = hit-call score of the fitted dose curve at least 0.9, where 1 is the maximum; inactive = score below 0.9.
# What was measured:
# [1] = BSK_CASM3C_SRB: Viability Assessment in the BioMAP Diversity Plus: CASM3C Assay (AID 2283050); conditions: primary human coronary artery smooth muscle cells;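 note: cells exposed to compound for 24 h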
# [2] = read-out: Thrombomodulin, THBD (gene 7056); test: BSK_CASM3C_Thrombomodulin: BioMAP Diversity Plus: CASM3C Assay for Thrombomodulin Biomarker Activity (AID 2283051); conditions: primary human coronary artery smooth muscle cells; actives raise or lower the signal;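 note: thrombomodulin protein level measured by ELISA 24 h after dosing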
# [3] = read-out: Tissue Factor, F3 (gene 2152); test: BSK_CASM3C_TissueFactor: BioMAP Diversity Plus: CASM3C Assay for Tissue Factor Biomarker Activity (AID 2283052); conditions: primary human coronary artery smooth muscle cells; actives raise or lower the signal;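 note: cell surface tissue factor protein level read by ELISA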
# [4] = read-out: Interferon-gamma inducible Protein 10 (IP10), CXCL10 (gene 3627); test: BSK_hDFCGF_IP10: BioMAP Diversity Plus: hDFCGF Assay for Interferon-gamma inducible Protein 10 (IP10) Biomarker Activity (AID 2283053); conditions: primary human foreskin fibroblasts; actives raise or lower the signal
# Method in brief: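 Primary human foreskin fibroblasts exposed to chemicals for 24 h. IP-10 measured by ELISA; changes fitted bidirectionally against DMSO baseline.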
# [5] = read-out: Urokinase-type plasminogen activator receptor (uPAR), PLAUR (gene 5329); test: BSK_CASM3C_uPAR: BioMAP Diversity Plus: CASM3C Assay for Urokinase-type plasminogen activator receptor (uPAR) Biomarker Activity (AID 2283054); conditions: primary human coronary artery smooth muscle cells; actives raise or lower the signal;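 note: cell-surface uPAR protein level quantified by ELISA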
# [6] = read-out: Vascular cell adhesion molecule 1 (VCAM1), VCAM1 (gene 7412); test: BSK_CASM3C_VCAM1: BioMAP Diversity Plus: CASM3C Assay for Vascular cell adhesion molecule 1 (VCAM1) Biomarker Activity (AID 2283055); conditions: primary human coronary artery smooth muscle cells; actives raise or lower the signal;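 note: VCAM-1 protein level quantified by ELISA on the cells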
# [7] = read-out: Collagen III, COL3A1 (gene 1281); test: BSK_hDFCGF_CollagenIII: BioMAP Diversity Plus: hDFCGF Assay for Collagen III Biomarker Activity (AID 2283056); conditions: primary human foreskin fibroblasts; actives raise or lower the signal
# Method in brief: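 Cells: human foreskin fibroblasts, primary. Dosing followed by 24 h incubation, then ELISA for collagen III. Both increases and decreases scored relative to DMSO.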
# [8] = read-out: Epidermal growth factor receptor (EGFR), EGFR (gene 1956); test: BSK_hDFCGF_EGFR: BioMAP Diversity Plus: hDFCGF Assay for Epidermal growth factor receptor (EGFR) Biomarker Activity (AID 2283057); conditions: primary human foreskin fibroblasts; actives raise or lower the signal
# Method in brief: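 Primary human foreskin fibroblasts (hDFCGF system), sampled 24 h after dosing; EGFR quantified by ELISA. Bidirectional fit relative to DMSO baseline; SRB total-protein staining in parallel cultures for cytotoxicity.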
# [9] = read-out: Interleukin-8 (IL8), CXCL8 (gene 3576); test: BSK_hDFCGF_IL8: BioMAP Diversity Plus: hDFCGF Assay for Interleukin-8 (IL8) Biomarker Activity (AID 2283058); conditions: primary human foreskin fibroblasts; actives raise or lower the signal
# Method in brief: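 IL-8 levels from compound-treated primary human fibroblasts were read by ELISA at 24 h, with DMSO serving as baseline for bidirectional fitting.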
# [10] = BSK_hDFCGF_Proliferation: Cell Proliferation Assessment in the BioMAP Diversity Plus: hDFCGF Assay (AID 2283059); conditions: primary human foreskin fibroblasts;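 note: curves fitted for both rise and fall of signal versus DMSO baseline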
# Method in brief: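 Total protein read at 560 nm after 0.1% SRB staining of TCA-fixed human skin fibroblasts, […]. Activity is fitted in both directions relative to DMSO as baseline.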
Structure (SMILES),outcome [1],outcome [2],outcome [3],outcome [4],outcome [5],outcome [6],outcome [7],outcome [8],outcome [9],outcome [10],AC50 [1],AC50 [2],AC50 [4],AC50 [5],AC50 [6],AC50 [7],AC50 [9],AC50 [10],AC50 [8],AC50 [3]
O=C(Nc1ccccc1)Nc1cnns1,inactive,inactive,inactive,inactive,inactive,inactive,inactive,inactive,inactive,inactive,–,–,–,–,–,–,–,–,–,–
O=S1OCC2C(CO1)C1(Cl)C(Cl)=C(Cl)C2(Cl)C1(Cl)Cl (stereo unspecified),–,–,inactive,–,–,–,–,inactive,–,–,32.4 µM (active),14.3 µM (active),29.5 µM (active),36.6 µM (active),25.8 µM (active),22.5 µM (active),33.8 µM (active),23.2 µM (active),–,–
CCC(C)(NC(=O)c1cc(Cl)c(C)c(Cl)c1)C(=O)CCl (stereo unspecified),–,inactive,inactive,–,–,–,–,–,–,–,23.4 µM (active),–,5.56 µM (active),11.5 µM (active),9.89 µM (active),11.3 µM (active),30.9 µM (active),4.14 µM (active),30.6 µM (active),–
COP(=S)(OC)Oc1ccc(SC)c(C)c1,inactive,inactive,inactive,inactive,inactive,inactive,inactive,inactive,–,inactive,–,–,–,–,–,–,–,–,–,–
CCS(=O)(=O)c1cccnc1S(=O)(=O)NC(=O)Nc1nc(OC)cc(OC)n1,inactive,inactive,inactive,inactive,inactive,inactive,inactive,inactive,inactive,inactive,–,–,–,–,–,–,–,–,–,–
Oc1cc(Cl)ccc1Oc1ccc(Cl)cc1Cl,–,inactive,inactive,–,–,–,–,inactive,–,–,33.1 µM (active) [middle of 4 runs],4.67 µM (active),15.4 µM (active) [middle of 4 runs],32 µM (active) [middle of 4 runs],35.4 µM (active) [middle of 4 runs],7.46 µM (active) [middle of 4 runs],–,4.61 µM (active) [middle of 4 runs],5.45 µM (active) and 5.46 µM (active),28.3 µM (active) and 27.8 µM (active) and 22.2 µM (active)
CC(C)(C)C(O)/C(=C\c1ccc(Cl)cc1Cl)n1cncn1 (stereo unspecified),inactive,–,inactive,–,inactive,inactive,inactive,inactive,inactive,–,–,15 µM (active),36.5 µM (active),–,–,–,–,29.8 µM (active),–,–
O=C(O)COc1ccc(Cl)cc1Cl,inactive,inactive,inactive,inactive,inactive,inactive,inactive,inactive,–,inactive,–,–,–,–,–,–,–,–,–,–
ClC1C(Cl)C(Cl)C(Cl)C(Cl)C1Cl (stereo unspecified),inactive,inactive,inactive,inactive,inactive,inactive,inactive,inactive,–,inactive,35.2 µM (active),–,32.2 µM (active),29 µM (active),32.2 µM (active) and 32.4 µM (active),20 µM (active),–,28.1 µM (active) and 24.6 µM (active),–,–
O=C(NC(=O)c1c(F)cccc1F)Nc1ccc(OC(F)(F)C(F)OC(F)(F)F)c(Cl)c1 (stereo unspecified),inactive,inactive,inactive,inactive,inactive,inactive,inactive,inactive,inactive,inactive,–,–,–,–,–,–,–,–,–,–
Oc1ccc(Cl)cc1Cc1ccccc1,–,inactive,inactive,–,inactive,–,–,inactive,–,–,32.4 µM (active) [middle of 7 runs],–,–,33.9 µM (active) [middle of 6 runs],33.2 µM (active) [middle of 7 runs],–,–,7.84 µM (active) [middle of 7 runs],12.4 µM (active) [middle of 4 runs],31.3 µM (active) [middle of 4 runs]
O=S(=O)(O)C(F)(F)C(F)(F)C(F)(F)C(F)(F)C(F)(F)C(F)(F)C(F)(F)C(F)(F)F,inactive,inactive,inactive,inactive,inactive,inactive,inactive,inactive,–,inactive,–,–,21.7 µM (active) [middle of 7 runs],–,13 µM (active) and 30 µM (active),35.1 µM (active) and 30.8 µM (active),–,–,3.97 µM (active),–
CCCN(CCC)c1c([N+](=O)[O-])cc(C(F)(F)F)cc1[N+](=O)[O-],inactive,inactive,inactive,–,inactive,inactive,inactive,inactive,inactive,–,–,–,15.2 µM (active),–,–,–,–,29.6 µM (active),–,–
[2H]C1([2H])[n+]2ccccc2-c2cccc[n+]2C1([2H])[2H],inactive,inactive,inactive,–,inactive,inactive,–,inactive,–,–,–,–,5.27 µM (active),–,–,1.16 µM (active),–,8.95 µM (active),–,–
CNC(=O)CSP(=S)(OC)OC,inactive,inactive,inactive,inactive,inactive,inactive,inactive,inactive,–,inactive,–,–,–,–,–,–,–,–,–,–
CCC(C)(C)C(=O)OC1=C(c2ccc(Cl)cc2Cl)C(=O)OC12CCCCC2,–,–,inactive,–,inactive,inactive,–,–,–,–,28.7 µM (active),10.5 µM (active),10.3 µM (active),–,–,5.74 µM (active),11 µM (active),4.67 µM (active),5.45 µM (active),–
O=C(O)C(F)(F)C(F)(F)C(F)(F)C(F)(F)C(F)(F)C(F)(F)C(F)(F)F,inactive,inactive,inactive,inactive,inactive,inactive,inactive,inactive,–,inactive,–,–,–,–,–,–,–,8.07 µM (active),22.4 µM (active),–
C#CCN1C(=O)COc2cc(F)c(N3C(=O)C4=C(CCCC4)C3=O)cc21,inactive,inactive,inactive,inactive,inactive,inactive,inactive,inactive,inactive,inactive,–,–,–,–,–,–,–,–,–,–
CCOCN(C(=O)CCl)c1c(C)cccc1CC,inactive,–,inactive,–,inactive,–,–,inactive,–,–,–,16.8 µM (active),20 µM (active),–,20 µM (active),8.23 µM (active),–,14.5 µM (active),–,–
CCOC1Oc2ccc(OS(C)(=O)=O)cc2C1(C)C (stereo unspecified),inactive,inactive,inactive,inactive,inactive,inactive,inactive,inactive,inactive,inactive,–,–,–,–,–,–,–,–,–,–
CN1CSC(=S)N(C)C1,inactive,inactive,inactive,–,inactive,–,inactive,inactive,–,–,–,–,16 µM (active),–,20 µM (active),–,–,13.5 µM (active),–,–
Cc1[nH]c(=O)n(C(C)(C)C)c(=O)c1Cl,inactive,inactive,inactive,inactive,inactive,inactive,inactive,inactive,–,inactive,–,–,–,–,–,–,–,–,–,–
CC(C)(C)C(O)C(Oc1ccc(Cl)cc1)n1cncn1 (stereo unspecified),inactive,inactive,inactive,inactive,inactive,inactive,inactive,inactive,–,–,–,–,–,–,–,–,–,–,–,–
CC(C)OC(=O)Nc1cccc(Cl)c1,inactive,inactive,inactive,inactive,inactive,inactive,inactive,inactive,–,inactive,–,–,–,–,–,–,–,–,–,–
CCc1ccc(C(=O)NN(C(=O)c2cc(C)cc(C)c2)C(C)(C)C)cc1,inactive,inactive,inactive,inactive,inactive,inactive,inactive,inactive,inactive,inactive,–,–,–,–,–,–,–,–,–,–
